Test results taken from ChEMBL document CHEMBL1961873, “Compounds: GSK PKIS; Assays: Nanosyn kinase panel” (2012).
“And” between values parts separate entries of the source, which are not always exact repeats. Equal values may be shown once.

Columns and labels:
[1] = molecular target: 5'-AMP-activated protein kinase catalytic subunit alpha-2 (Homo sapiens) (UniProt P54646); details: at 1 µM
[2] = molecular target: T1, NUAK family SNF1-like kinase 1 (Homo sapiens) (UniProt O60285); details: at 0.1 µM
T1 sequence (whole entry): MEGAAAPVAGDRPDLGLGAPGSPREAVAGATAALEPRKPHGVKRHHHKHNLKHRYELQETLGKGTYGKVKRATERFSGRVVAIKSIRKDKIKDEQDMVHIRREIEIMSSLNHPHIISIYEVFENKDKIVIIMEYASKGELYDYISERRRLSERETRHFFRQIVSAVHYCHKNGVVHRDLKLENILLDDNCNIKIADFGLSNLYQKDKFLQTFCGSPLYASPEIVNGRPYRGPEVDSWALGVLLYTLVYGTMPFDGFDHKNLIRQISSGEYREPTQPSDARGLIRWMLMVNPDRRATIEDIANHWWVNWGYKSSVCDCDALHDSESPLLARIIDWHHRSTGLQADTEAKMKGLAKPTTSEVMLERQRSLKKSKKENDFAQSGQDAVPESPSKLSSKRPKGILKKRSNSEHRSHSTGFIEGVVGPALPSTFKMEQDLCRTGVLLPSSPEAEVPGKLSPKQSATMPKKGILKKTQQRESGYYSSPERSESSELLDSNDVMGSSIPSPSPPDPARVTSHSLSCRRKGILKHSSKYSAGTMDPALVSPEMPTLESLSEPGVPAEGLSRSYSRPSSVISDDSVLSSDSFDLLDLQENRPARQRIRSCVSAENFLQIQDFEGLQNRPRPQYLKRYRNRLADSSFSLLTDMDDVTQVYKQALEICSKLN

[3] = molecular target: T1, NUAK family SNF1-like kinase 1 (Homo sapiens); details: at 1 µM
[4] = molecular target: T2, Serine/threonine-protein kinase BRSK1 (Homo sapiens) (UniProt Q8TDC3); details: at 0.1 µM
T2 sequence (whole entry): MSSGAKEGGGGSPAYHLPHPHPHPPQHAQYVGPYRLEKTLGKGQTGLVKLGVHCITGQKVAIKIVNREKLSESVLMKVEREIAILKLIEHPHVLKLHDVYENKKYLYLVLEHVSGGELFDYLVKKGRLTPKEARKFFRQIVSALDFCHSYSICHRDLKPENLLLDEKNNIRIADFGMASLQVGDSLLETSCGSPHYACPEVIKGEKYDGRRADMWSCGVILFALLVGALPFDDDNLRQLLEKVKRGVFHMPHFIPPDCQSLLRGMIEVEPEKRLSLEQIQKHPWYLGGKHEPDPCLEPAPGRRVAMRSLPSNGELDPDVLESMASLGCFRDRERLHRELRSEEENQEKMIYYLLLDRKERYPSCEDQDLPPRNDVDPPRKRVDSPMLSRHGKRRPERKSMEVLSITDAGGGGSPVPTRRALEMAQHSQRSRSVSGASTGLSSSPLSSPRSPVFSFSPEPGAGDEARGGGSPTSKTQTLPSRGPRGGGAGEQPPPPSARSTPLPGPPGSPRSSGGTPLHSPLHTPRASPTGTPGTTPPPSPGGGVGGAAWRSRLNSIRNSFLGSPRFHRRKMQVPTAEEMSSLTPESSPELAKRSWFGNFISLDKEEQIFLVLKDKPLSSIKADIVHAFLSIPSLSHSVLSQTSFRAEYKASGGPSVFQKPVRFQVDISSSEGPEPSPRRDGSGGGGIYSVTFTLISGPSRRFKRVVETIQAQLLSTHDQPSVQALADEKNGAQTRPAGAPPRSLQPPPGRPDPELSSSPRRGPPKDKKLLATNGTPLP

[5] = molecular target: T2, Serine/threonine-protein kinase BRSK1 (Homo sapiens); details: at 1 µM
[6] = molecular target: T3, Serine/threonine-protein kinase BRSK2 (Homo sapiens) (UniProt Q8IWQ3); details: at 0.1 µM
T3 sequence (whole entry): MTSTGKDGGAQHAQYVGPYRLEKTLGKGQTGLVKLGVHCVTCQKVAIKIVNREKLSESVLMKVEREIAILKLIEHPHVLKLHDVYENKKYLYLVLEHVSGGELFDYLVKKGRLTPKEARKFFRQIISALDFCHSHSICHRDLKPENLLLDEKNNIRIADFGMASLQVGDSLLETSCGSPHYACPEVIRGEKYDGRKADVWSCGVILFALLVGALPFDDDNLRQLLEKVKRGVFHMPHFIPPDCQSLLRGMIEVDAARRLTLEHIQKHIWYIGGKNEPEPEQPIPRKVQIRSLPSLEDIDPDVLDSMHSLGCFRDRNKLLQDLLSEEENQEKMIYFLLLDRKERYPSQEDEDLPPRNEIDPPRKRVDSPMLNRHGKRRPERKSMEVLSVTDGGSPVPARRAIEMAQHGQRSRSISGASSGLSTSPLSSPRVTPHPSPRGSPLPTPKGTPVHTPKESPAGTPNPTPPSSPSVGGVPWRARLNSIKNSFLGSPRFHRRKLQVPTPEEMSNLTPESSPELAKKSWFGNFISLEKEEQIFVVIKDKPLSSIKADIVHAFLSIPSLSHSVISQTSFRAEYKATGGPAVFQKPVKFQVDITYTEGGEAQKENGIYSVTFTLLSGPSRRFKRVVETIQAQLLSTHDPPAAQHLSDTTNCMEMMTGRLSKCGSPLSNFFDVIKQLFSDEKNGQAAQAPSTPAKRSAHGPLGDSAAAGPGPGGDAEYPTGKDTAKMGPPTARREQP

[7] = molecular target: T3, Serine/threonine-protein kinase BRSK2 (Homo sapiens); details: at 1 µM
[8] = molecular target: Calcium/calmodulin-dependent protein kinase type 1D (Homo sapiens) (UniProt Q8IU85); details: at 0.1 µM
[9] = molecular target: Calcium/calmodulin-dependent protein kinase type 1D (Homo sapiens) (UniProt Q8IU85); details: at 1 µM
[10] = molecular target: Calcium/calmodulin-dependent protein kinase type II subunit alpha (Homo sapiens) (UniProt Q9UQM7); details: at 0.1 µM
[11] = molecular target: Calcium/calmodulin-dependent protein kinase type II subunit alpha (Homo sapiens) (UniProt Q9UQM7); details: at 1 µM
[12] = molecular target: Calcium/calmodulin-dependent protein kinase type II subunit delta (Homo sapiens) (UniProt Q13557); details: at 0.1 µM
[13] = molecular target: Calcium/calmodulin-dependent protein kinase type II subunit delta (Homo sapiens) (UniProt Q13557); details: at 1 µM
[14] = molecular target: T4, Calcium/calmodulin-dependent protein kinase type IV (Homo sapiens) (UniProt Q16566); details: at 0.1 µM
T4 sequence (whole entry): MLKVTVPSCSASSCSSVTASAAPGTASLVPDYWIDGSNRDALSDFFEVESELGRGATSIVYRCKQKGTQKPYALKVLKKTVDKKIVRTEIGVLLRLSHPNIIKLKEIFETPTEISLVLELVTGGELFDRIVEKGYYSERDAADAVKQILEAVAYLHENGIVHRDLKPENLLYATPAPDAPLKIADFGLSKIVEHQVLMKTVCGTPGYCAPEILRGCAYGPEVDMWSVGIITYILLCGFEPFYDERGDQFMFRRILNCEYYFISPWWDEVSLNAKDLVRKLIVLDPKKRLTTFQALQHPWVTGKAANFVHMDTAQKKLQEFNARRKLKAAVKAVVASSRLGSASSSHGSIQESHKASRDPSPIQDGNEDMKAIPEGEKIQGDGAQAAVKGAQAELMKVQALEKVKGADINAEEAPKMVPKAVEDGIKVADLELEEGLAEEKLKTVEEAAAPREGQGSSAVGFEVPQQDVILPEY

[15] = molecular target: T4, Calcium/calmodulin-dependent protein kinase type IV (Homo sapiens); details: at 1 µM
[16] = molecular target: T5, Serine/threonine-protein kinase Chk1 (Homo sapiens) (UniProt O14757); details: at 0.1 µM
T5 sequence (whole entry): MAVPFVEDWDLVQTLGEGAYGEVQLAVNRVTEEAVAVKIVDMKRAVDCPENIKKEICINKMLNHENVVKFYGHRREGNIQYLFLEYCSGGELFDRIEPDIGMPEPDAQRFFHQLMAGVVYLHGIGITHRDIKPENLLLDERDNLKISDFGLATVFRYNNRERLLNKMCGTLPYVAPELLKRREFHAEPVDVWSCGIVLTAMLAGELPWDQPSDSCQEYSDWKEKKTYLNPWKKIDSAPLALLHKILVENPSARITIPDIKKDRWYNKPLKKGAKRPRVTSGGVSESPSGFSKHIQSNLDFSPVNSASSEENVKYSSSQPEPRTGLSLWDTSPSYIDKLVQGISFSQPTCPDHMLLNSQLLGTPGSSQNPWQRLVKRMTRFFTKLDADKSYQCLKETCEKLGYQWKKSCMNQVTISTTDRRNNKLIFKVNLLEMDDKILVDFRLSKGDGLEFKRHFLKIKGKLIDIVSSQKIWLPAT

[17] = molecular target: T5, Serine/threonine-protein kinase Chk1 (Homo sapiens); details: at 1 µM
[18] = molecular target: Serine/threonine-protein kinase Chk2 (Homo sapiens) (UniProt O96017); details: at 0.1 µM
[19] = molecular target: Serine/threonine-protein kinase Chk2 (Homo sapiens) (UniProt O96017); details: at 1 µM
[20] = molecular target: Death-associated protein kinase 1 (Homo sapiens) (UniProt P53355); details: at 0.1 µM;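 note: reported figure is the mean inhibition of DAPK1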
Chain of Death-associated protein kinase 1 (Homo sapiens) (P53355 whole entry, looked up): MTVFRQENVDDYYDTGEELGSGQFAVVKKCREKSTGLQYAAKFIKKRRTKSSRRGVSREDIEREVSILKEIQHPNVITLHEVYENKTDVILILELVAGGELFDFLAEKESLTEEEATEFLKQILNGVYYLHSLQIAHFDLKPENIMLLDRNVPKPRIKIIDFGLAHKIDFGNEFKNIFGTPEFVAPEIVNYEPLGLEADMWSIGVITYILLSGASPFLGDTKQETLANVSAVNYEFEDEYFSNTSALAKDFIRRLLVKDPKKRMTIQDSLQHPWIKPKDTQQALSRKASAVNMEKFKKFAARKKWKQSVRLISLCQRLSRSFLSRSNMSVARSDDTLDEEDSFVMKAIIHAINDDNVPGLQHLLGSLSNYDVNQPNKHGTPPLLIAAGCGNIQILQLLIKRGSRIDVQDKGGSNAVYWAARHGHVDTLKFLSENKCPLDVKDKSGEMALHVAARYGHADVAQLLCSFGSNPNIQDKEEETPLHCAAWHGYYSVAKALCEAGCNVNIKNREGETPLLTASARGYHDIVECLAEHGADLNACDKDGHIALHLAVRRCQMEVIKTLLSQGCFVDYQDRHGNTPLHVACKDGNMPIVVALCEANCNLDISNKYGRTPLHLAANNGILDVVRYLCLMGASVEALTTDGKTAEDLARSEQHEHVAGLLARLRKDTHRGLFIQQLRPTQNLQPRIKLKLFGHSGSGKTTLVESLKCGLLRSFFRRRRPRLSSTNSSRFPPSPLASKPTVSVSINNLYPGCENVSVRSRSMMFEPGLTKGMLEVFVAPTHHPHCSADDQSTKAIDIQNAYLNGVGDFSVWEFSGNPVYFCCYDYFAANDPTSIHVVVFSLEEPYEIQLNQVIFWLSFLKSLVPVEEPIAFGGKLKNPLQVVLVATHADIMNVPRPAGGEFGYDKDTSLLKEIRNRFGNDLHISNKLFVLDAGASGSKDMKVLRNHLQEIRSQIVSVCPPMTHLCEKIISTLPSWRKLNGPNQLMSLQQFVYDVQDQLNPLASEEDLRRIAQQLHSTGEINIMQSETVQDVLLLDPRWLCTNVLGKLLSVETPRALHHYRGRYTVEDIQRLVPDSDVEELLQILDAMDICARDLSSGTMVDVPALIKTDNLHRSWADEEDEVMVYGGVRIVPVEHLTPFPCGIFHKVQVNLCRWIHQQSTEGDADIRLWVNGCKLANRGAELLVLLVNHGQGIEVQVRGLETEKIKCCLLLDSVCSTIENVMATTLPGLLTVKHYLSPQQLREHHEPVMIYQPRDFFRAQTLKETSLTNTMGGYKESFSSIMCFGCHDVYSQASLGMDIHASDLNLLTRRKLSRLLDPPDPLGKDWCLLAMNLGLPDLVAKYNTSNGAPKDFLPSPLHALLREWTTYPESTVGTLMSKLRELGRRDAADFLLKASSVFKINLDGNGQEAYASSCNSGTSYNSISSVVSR

Chain of Calcium/calmodulin-dependent protein kinase type II subunit alpha (Homo sapiens) (Q9UQM7 whole entry): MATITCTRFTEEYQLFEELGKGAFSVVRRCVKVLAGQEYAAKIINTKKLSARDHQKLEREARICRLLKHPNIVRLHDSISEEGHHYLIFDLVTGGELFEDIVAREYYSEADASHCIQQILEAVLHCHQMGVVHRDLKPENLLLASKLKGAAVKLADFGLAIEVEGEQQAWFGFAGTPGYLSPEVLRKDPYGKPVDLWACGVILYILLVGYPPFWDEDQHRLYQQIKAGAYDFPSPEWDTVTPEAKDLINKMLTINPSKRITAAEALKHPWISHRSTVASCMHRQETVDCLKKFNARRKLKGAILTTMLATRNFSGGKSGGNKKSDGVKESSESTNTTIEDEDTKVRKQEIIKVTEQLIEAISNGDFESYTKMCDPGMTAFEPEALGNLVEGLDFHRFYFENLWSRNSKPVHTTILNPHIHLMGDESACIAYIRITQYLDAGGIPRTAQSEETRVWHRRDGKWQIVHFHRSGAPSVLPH
Chain of 5'-AMP-activated protein kinase catalytic subunit alpha-2 (Homo sapiens) (P54646 whole entry, looked up): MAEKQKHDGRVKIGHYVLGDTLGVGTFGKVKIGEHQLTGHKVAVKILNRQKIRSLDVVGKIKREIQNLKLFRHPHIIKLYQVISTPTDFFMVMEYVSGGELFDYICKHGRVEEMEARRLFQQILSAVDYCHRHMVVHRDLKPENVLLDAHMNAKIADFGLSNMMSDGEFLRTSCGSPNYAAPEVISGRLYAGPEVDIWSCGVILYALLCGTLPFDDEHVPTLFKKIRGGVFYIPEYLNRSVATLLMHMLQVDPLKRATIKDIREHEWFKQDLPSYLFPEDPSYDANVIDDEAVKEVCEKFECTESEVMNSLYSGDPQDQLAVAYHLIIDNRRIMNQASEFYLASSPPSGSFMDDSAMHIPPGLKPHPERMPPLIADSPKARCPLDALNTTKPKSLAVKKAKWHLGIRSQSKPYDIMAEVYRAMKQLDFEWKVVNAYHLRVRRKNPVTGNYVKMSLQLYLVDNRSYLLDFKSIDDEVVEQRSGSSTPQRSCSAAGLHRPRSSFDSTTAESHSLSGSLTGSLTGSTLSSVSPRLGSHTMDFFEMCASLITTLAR
Chain of Calcium/calmodulin-dependent protein kinase type 1D (Homo sapiens) (Q8IU85 whole entry, looked up): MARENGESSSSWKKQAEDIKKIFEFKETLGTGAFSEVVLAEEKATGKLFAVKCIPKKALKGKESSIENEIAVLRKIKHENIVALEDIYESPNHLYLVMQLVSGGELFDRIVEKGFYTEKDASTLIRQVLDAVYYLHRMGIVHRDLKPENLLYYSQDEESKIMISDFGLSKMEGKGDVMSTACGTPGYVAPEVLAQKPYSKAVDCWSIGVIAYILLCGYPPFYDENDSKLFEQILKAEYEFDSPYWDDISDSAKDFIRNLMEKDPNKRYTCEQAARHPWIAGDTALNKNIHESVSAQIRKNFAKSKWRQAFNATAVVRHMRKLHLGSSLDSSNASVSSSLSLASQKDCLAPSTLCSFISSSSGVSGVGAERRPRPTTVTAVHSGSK
Chain of Calcium/calmodulin-dependent protein kinase type II subunit delta (Homo sapiens) (Q13557 whole entry): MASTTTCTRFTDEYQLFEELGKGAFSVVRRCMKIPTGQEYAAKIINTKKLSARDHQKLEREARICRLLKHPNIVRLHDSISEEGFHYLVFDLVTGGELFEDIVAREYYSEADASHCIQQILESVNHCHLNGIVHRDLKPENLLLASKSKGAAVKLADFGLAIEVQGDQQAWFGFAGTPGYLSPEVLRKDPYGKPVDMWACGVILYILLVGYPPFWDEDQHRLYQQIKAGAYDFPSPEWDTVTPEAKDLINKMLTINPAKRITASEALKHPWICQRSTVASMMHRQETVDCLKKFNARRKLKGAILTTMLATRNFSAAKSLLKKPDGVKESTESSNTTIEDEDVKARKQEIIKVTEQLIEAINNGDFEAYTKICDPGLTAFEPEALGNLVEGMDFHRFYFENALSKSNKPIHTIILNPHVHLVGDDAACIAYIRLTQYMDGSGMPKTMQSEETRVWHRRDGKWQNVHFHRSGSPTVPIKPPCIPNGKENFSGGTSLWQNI
Chain of Serine/threonine-protein kinase Chk2 (Homo sapiens) (O96017 whole entry): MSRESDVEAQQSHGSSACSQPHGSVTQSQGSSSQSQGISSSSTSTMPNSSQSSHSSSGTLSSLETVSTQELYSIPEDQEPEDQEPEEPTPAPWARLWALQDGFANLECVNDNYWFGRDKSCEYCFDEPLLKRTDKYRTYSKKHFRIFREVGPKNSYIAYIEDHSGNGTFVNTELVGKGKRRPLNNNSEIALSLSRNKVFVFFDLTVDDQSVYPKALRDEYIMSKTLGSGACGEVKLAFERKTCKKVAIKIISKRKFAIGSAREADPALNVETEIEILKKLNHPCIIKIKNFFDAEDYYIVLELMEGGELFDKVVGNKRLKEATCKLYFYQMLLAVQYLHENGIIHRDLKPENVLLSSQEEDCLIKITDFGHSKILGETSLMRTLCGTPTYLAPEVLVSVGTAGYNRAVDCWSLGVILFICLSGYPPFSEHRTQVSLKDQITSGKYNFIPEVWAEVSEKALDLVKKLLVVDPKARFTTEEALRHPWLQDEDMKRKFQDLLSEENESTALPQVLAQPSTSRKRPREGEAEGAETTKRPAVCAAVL

Row | SMILES | inhibition [1] | inhibition [2] | inhibition [3] | inhibition [4] | inhibition [5] | inhibition [6] | inhibition [7] | inhibition [8] | inhibition [9] | inhibition [10] | inhibition [11] | inhibition [12] | inhibition [13] | inhibition [14] | inhibition [15] | inhibition [16] | inhibition [17] | inhibition [18] | inhibition [19] | inhibition [20]
1 | COc1cc2c(cc1Nc1nc(Nc3cccc(F)c3C(N)=O)c3cc[nH]c3n1)N(C(=O)CN1CCN(C(C)C)CC1)CC2 | 3.18% | 1.37% | 5.31% | 2.82% | -1.3% | -0.84% | -0.2% | 1.29% | 7.02% | 2.3% | 8.11% | 2.82% | 7.41% | 2.31% | 7.37% | -0.51% | 4.94% | 6.05% | 29.8% | 2.3%
2 | COc1cccc(Nc2nccc(-c3cnn4ncccc34)n2)c1 | 7.99% | 52.8% | 71% | 0.63% | 6.67% | 0.75% | 10.4% | -0.48% | 4.71% | 4.77% | 13.8% | 6.9% | 35.4% | -0.56% | -1.54% | -2.67% | 3.93% | 1.92% | 11.2% | -0.58%
3 | COC(=O)Nc1nc2cc(Oc3ccc(NC(=O)Nc4ccccc4)cc3)ccc2[nH]1 | 0.9% | -0.53% | -0.72% | -0.86% | 0.34% | 0.79% | 2.06% | 0.99% | -1.18% | 2.23% | 1.94% | 1.6% | 1.54% | -1.32% | -2.54% | -0.71% | 3.92% | 1.94% | 3.46% | 3.21%
4 | N#Cc1ccc2c(-c3ccnc(NC4CC4)n3)c(-c3ccc(F)cc3)nn2c1 | 1.42% | -1.39% | -2.95% | -0.28% | -0.2% | -0.61% | 1.09% | -0.16% | 0.14% | -0.56% | -1.71% | 0.13% | -1.01% | 0.17% | -2.53% | -1.96% | -0.86% | -0.32% | 0.27% | 1.33%
5 | Nc1nccc(-c2c(-c3ccc(F)cc3)ncn2C2CCNCC2)n1 | -2.2% and 1.34% | 3.5% and 3.71% | 8.02% and 2.99% | 1.03% and 0.08% | 5.8% and 0.48% | 1.95% and 0.03% | 7.44% and 0.24% | -0.73% and -0.33% | 0.76% and -0.11% | -5.11% and -1.58% | -5.1% and -1.06% | -3.9% and -0.18% | 1.49% and 0.43% | 0% and 0.8% | -2.13% and 0% | -2.55% and 0.68% | -3.32% and -2.24% | -2.81% and -0.53% | -2.65% and -0.65% | -2.18% and -0.72%
6 | CCn1c(-c2nonc2N)nc2cncc(C(=O)NCCNC)c21 | 4.46% | -0.78% | 2.03% | 0.66% | 6.23% | 2.51% | 9.29% | -0.23% | 0.83% | 2.44% | -0.37% | 3.51% | 6.88% | -2.59% | 0.71% | 2.97% | -0.23% | 4.63% | 5.44% | 3.2%
7 | Cc1cc(O)cc(C)c1/C=C/c1cncc(C(=O)OC(C)(C)C)c1 | 4.01% | 1.92% | 4.1% | 0.6% | 5.15% | 2.26% | 3.54% | -0.01% | 1.19% | 1.37% | 3.26% | 2.39% | 5.41% | 0.08% | 1.35% | 2.4% | 3.47% | 0.86% | 2.31% | 1.5%
